According to PubChem BioAssay:
Calls of active or inactive are those of the source. The rule behind the calls is not given here.

These compounds were tested against Pantothenate synthetase (Mycobacterium tuberculosis (strain ATCC 25618 / H37Rv)) (UniProt P9WIL5) (assay: Recombinant Mtb pantothenate synthetase (PanC) inhibitors, coupled enzyme, confirmatory (AID 375;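 note: 0% = full reaction with vehicle and 100% = no enzyme background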)). Settings: coupled enzyme assay; at 10 µM, stronger effect = higher value.
Sequence of Pantothenate synthetase (Mycobacterium tuberculosis (strain ATCC 25618 / H37Rv)) (P9WIL5 whole entry, looked up): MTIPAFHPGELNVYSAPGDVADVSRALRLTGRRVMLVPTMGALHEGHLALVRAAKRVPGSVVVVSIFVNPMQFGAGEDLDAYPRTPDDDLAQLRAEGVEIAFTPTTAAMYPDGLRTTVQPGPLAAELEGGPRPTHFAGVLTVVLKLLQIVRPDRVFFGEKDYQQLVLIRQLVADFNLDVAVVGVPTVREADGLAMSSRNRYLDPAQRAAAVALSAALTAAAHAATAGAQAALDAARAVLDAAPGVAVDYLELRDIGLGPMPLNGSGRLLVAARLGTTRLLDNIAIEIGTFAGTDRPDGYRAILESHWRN

Structure (SMILES)	inhibition
CSc1ccccc1NC(=O)c1noc2c1CCC2	0% (inactive)
COCc1nnc(NC(=O)c2ccc(NC(C)=O)cc2)s1	2% (inactive)
CC(C)(C)c1cc(C(=O)O)nn1-c1ccccc1	0% (inactive)
COc1cc(OC)c(C2C(C#N)=C(N)OC3=C2C(=O)CC(C)(C)C3)cc1OC (configuration not stated)	1% (inactive)
Cc1ccc(S(=O)(=O)Cc2ccc(C(=O)NCc3ccc4c(c3)OCO4)o2)cc1	0% (inactive)
O=C(Nc1cnn(C23CC4CC(CC(C4)C2)C3)c1)c1cnn2c(C(F)(F)F)cc(-c3ccco3)nc12	0% (inactive)
COc1ccc(NC(=O)c2cnc3n(c2=O)CCS3)cc1OC	0% (inactive)
O=C(CSc1nc2ccccc2o1)NC(=O)NCc1ccco1	0% (inactive)
CCOC(=O)C1CCN(C(=O)CN(c2ccc(Cl)c(C(F)(F)F)c2)S(C)(=O)=O)CC1	4% (inactive)
C=Cn1nc(C)c2ccccc2c1=O	0% (inactive)
COc1cccc(-c2nc3n(n2)C(c2ccccc2Cl)C(C(N)=O)=C(C)N3)c1 (configuration not stated)	0% (inactive)
COc1ccc(N2CCN(Cc3nc(-c4ccc(Cl)cc4Cl)no3)CC2)cc1	6% (inactive)
O=C(c1ccc(Cl)c(Cl)c1)N1CCOCC1	5% (inactive)
Cc1ccccc1-n1nc(C)c2cc(C(=O)NCc3cccnc3)sc21	0% (inactive)
CC1Cc2ccccc2N1C(=O)Cc1cccs1 (configuration not stated)	3% (inactive)
O=C(Nc1ccccc1C(=O)N1CCOCC1)c1ccncc1	0% (inactive)
CCCCc1c(O)nc(SCC(=O)c2ccccc2)[nH]c1=O	0% (inactive)
